Drawing on PubChem BioAssay (NCI), this text covers growth for nine molecules.

Holding throughout (assay): NCI-60 one-dose screen, 48 h (100 = growth as untreated, 0 = no growth, -100 = all killed)
Holding throughout (conditions): 10 µM unless noted

In experiment [1] the test system is RPMI-8226 leukemia.
Experiment [2] has as its system OVCAR-8 ovarian.
Experiment [3] deals with OVCAR-5 ovarian.
Experiment [4] has as its system OVCAR-4 ovarian.
Experiment [5] concerns SK-OV-3 ovarian.
Experiment [6] deals with IGROV1 ovarian.
The test system of experiment [7] is OVCAR-3 ovarian.
Experiment [8] deals with HS 578T breast.
The test system of experiment [9] is NCI/ADR-RES ovarian.
For experiment [10], the system named is T-47D breast.
Experiment [11] deals with BT-549 breast.
In experiment [12] the test system is MDA-MB-435 melanoma.
For experiment [13], the system named is SW-620 colon.
Experiment [14] has as its system MCF7 breast.
The test system of experiment [15] is HCT-116 colon.
In experiment [16] the test system is HCC-2998 colon.
Experiment [17] has as its system KM12 colon.
The subject of experiment [18] is SR leukemia.

About 83,000 compounds went through this panel and 20% of them were active in at least one assay; those are over-represented in the sample as a whole.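 Percent growth is the endpoint: 0 to 100 indicates growth inhibition (40 means 60% inhibition), 0 means no net growth, and negative values indicate cell death.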 Unmarked numbers belong to inactive results. Activity calls are given as the source filed them. The calls were made as follows: active = growth percent below 10; inactive = the rest.

As to `O=S1(=O)NCCCN1CCNc1nccc(-c2c(-c3cccc(O)c3)nc3sccn23)n1`, the growth in experiment [1] was 107%; in experiment [2], 83%; in [3], 108%; in experiment [4], 85.4%; in experiment [5], 43.6%; in [6], 56.7%. Moreover, the growth was 73.3% in experiment [7]; 70.4% in experiment [8]; 116% in experiment [9]; 78.3% in experiment [10]; 86% in experiment [11]; 24.6% in experiment [12]. For the same molecule, the growth in experiment [13] was 88%; in experiment [14], 91.8%; in experiment [15] it was 31%; in [16] it was 108%; in [17], 102%.
On to `CCCCCCCC/C=C/CCCCCCCC1=NC(C)(C)CN1c1ccccc1`, for which the growth is 71.8% in [18]; 87.3% in experiment [2]; 113% in experiment [3]; 99.1% in experiment [5]; 101% in experiment [6]; 90.8% in experiment [7]. Further, the growth in experiment [8] was 89.5%; in experiment [9], 98.1%; in [10], 81.2%; in experiment [11] it was 105%; in experiment [12], 50.3%; in experiment [13] it was 82%. Also, the results for the growth in experiment [15], in [16] and in experiment [17] were 62.8%, 103% and 105%, respectively.
Consider `COC(=O)CSc1ccc(Cl)cc1`, for which the growth in [18] is 78%; in experiment [2] it was 106%; in experiment [3], 107%; in experiment [5] it was 102%; in experiment [6], 93.9%; in experiment [7], 122%. For the same molecule, the growth was 108% in experiment [8]; 115% in experiment [9]; 98.7% in experiment [10]; 105% in experiment [11]; 107% in experiment [12]; 106% in experiment [13]. Also, the growth is 97.2% in experiment [14], 95.5% in experiment [15], 97.4% in experiment [16] and 111% in experiment [17].
Turning to `O=C1OCC2=C1C(c1ccccc1)c1cc3c(cc1N2CCO)CCC3` (stereo not drawn), the growth is 23.9% in [1]; 36.5% in experiment [2]; 26.1% in [3]; 30% in [4]; -20.7% (active) in experiment [5]; 12.4% in [6]. Moreover, the growth is -21.6% (active) in experiment [7]; 3.94% (active) in experiment [8]; -70.4% (active) in experiment [9]; 37.8% in experiment [10]; -1.32% (active) in experiment [11]; -31.9% (active) in experiment [12]. Besides, the growth is 21.5% in experiment [13]; -3.45% (active) in experiment [14]; 4.41% (active) in experiment [15]; -19.8% (active) in [16]; 11.2% in experiment [17].
Consider `O=C1Nc2ccccc2/C1=C\c1nc(C2CCN(S(=O)(=O)c3ccc(F)cc3)CC2)n2ccccc12`, for which the growth in [1] was 94.3%; in experiment [2], 18%; in experiment [3], 88%; in experiment [4], 13.6%; in [5], 57.8%; in experiment [6] it was 57%. In addition, the growth in experiment [7] was 58.6%; in experiment [8] it was 19%; in experiment [9] it was 17%; in experiment [10] it was 48.1%; in [11] it was 2.09% (active); in experiment [12], 70.8%. Further, the growth in experiment [13] is 82.8%; in [14], 48.7%; in [15], 64.8%; in [16], 59.8%.
With `O=C1OCC2=C1C(c1ccccc1)c1cc3c(cc1N2CCO)OCO3` (stereo not drawn), the growth in experiment [1] was 46.4%; in experiment [2], 63.3%; in experiment [3] it was 46.8%; in experiment [4] it was 52%; in [5], 6.79% (active); in [6] it was 39.5%. Besides, the growth in experiment [7] was 3.99% (active); in experiment [8], 23.1%; in [9] it was -20.4% (active); in experiment [10], 1.16% (active); in experiment [11], 43.9%; in experiment [12], 2.96% (active). For the same molecule, the growth was 23.6% in [13]; -11.1% (active) in experiment [14]; 7.22% (active) in experiment [15]; 24.5% in experiment [16]; 23.3% in experiment [17].
In the case of `COc1ccc(CC2c3cc(OC)c(OC)cc3CC[N+]2(C)CCC(=O)OCCCCCOC(=O)CC[N+]2(C)CCc3cc(OC)c(OC)cc3C2Cc2ccc(OC)c(OC)c2)cc1OC` (stereo not drawn), the growth in [1] was 96.3%; in experiment [2], 96.5%; in experiment [3], 103%; in [4] it was 89.8%; in experiment [5], 110%; in [6] it was 102%. Further, the growth was 95.9% in experiment [7]; 93.4% in experiment [8]; 78.1% in [9]; 94.5% in experiment [10]; 103% in experiment [11]; 96.7% in experiment [12]. Moreover, the growth is 100% in experiment [13]; 85.2% in experiment [14]; 88.5% in [15]; 105% in [16]; 101% in experiment [17].
On to `O=C(CCCN1CCC(O)(c2ccc(Br)cc2)CC1)c1ccc(F)cc1`, for which the growth was 73.4% in experiment [1]; 79.3% in [2]; 80% in experiment [3]; 64.7% in experiment [4]; 86% in experiment [5]; 74% in [6]. Besides, the growth in experiment [7] was 90%; in experiment [9], 74%; in experiment [10] it was 70.5%; in experiment [11], 60.6%; in experiment [12], 65.4%; in experiment [13], 78.1%. Moreover, the growth is 70.4% in experiment [14], 38.9% in [15], 71% in [16] and 83.5% in [17].
`O=C1Nc2ccc(Cl)cc2/C1=C\c1c(-c2ccc(F)cc2)nc2ccccn12`: the growth was 70.4% in [1]; 22% in [2]; 37% in experiment [3]; -69.7% (active) in [4]; -52.1% (active) in experiment [5]; 20.6% in experiment [6]. The growth in experiment [7] was -70.4% (active); in experiment [8] it was 1% (active); in experiment [9] it was -37% (active); in experiment [10], 9.64% (active); in experiment [11] it was 15.7%; in experiment [12], -34.5% (active). Besides, the growth in experiment [13] is 8.89% (active); in experiment [14] it was -9.38% (active); in experiment [15], -78.7% (active); in [16], 44.7%; in experiment [17] it was -32.1% (active).
